Only some compounds are listed: those with a hit (about 2.6% of all), similar ones and a draw of the others.
HepG2 viability – counter-screen for TGF-b inhibitors: cytotoxicity in HepG2 cells | HepG2 CAGA-GFP viability, ATP luminescence, 18 h | Potency, µM (top dose mostly 46.1 µM), hits mostly cytotoxic | 0.76% of 410,000 active
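CellTiter-Glo luminescence gave cytotoxicity after 18 hours at 37 degrees C. The cells were HepG2 CAGA-GFP in 1% FBS DMEM, stimulated with 500 pg/mL TGF-beta after compound addition. %Activity was normalised to no-cell wells (complete cell-killing) and DMSO (no toxicity), and curves were fitted and classified.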
uPA generation – cell surface uPA generation inhibition; cell surface uPA generation assay, qHTS; Potency, µM (highest dose often 38.3 µM), usual class: inhibitors; 0.31% of 330,000 active; AID 540303; active = well fitted inhibition curve with a large enough effect; inconclusive = small, poorly fitted or top-dose-only effect; inactive = no such curve, though single readings can be large or run the other way; tested in mouse RAW 264.7 cells; note: nearly all actives have a fitted effect of over 55% in size
TGFb inhibitor – inhibitors of TGF-b signaling; HepG2 CAGA-GFP TGF-b/SMAD3 reporter, GFP fluorescence, 18 h; TGF-beta stimulated, 500 pg/mL final; Potency, µM (top dose mostly 46.1 µM), hits mostly inhibitors; 1.2% of 410,000 active; AID 588855; note: nearly all actives have a fitted effect of over 65% in size
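First, reporter cells (HEPG2 CAGA-GFP) rested 2 h at 37 degrees C. Next, compounds were pinned in and TGF-beta added to 500 pg/mL final. After 18 h, GFP was imaged per cell and summed per well.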
S2 tox – cell viability loss in ATXN counter-screen; S2 cells (HEK-293 line with an ATXN2-luciferase reporter) viability, CellTiter-Fluor protease fluorescence, 24 h; Potency, µM (highest dose often 56.7 µM), hits mostly cytotoxic; 0.49% of 400,000 active; AID 651635; note: nearly all actives have a fitted effect of over 40% in size
Giardia kill – Giardia lamblia killing; Giardia lamblia trophozoite viability; activity change, % at 7.66 µM, hits read low; 0.15% of 340,000 active; AID 540267; in the data active = activity change below about -80%; inconclusive = between about -30% and that limit;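 note: parasites exposed to compound for two days anaerobically before the ATP read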
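Killing of trophozoites was scored by loss of ATP luminescence after a 48 hrs anaerobic exposure to compounds at 37 deg C, using 100 cells per well.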
ATXN2 expr inh – ATXN2 expression inhibition | Potency, µM (top dose mostly 57 µM), actives largely listed as inhibitors | HEK-293 ATXN2-luciferase reporter, luminescence, 24 h | AID 1745845 | 0.72% of 360,000 active; note: nearly all actives have a fitted effect of over 55% in size
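qHTS (up to 57 uM final) was run with 24 h compound exposure of reporter cells at 37 °C. Each well was multiplexed: SteadyGlo luminescence measured ATXN2-luciferase expression after a fluorogenic Gly-Phe-AFC viability readout (25 uM final).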
Numbers stand for hits; . = inactive; ? = inconclusive; / = not tested or not shown; ! = not active in a repeat; [ ] = another dose, or the depositor's remark. Unless noted, calls come from the whole dose curve; as a rule, active = well fitted curve in the direction sought with a large enough effect; inconclusive = small, poorly fitted or top-dose-only effect, or another doubt; inactive = no such curve, though single readings can be large; an effect the other way counts as inactive or inconclusive.

SMILES | HepG2 viability | uPA generation | TGFb inhibitor | S2 tox | Giardia kill | ATXN2 expr inh
COc1ccccc1CNc1nc(NCc2ccccc2SC)c2sccc2n1 | . | / | ? | ? | / | ?
C[C@@H]1CN([C@@H](C)CO)C(=O)c2cccc(NC(=O)c3ccncc3)c2O[C@@H]1CN(C)Cc1ccc(-c2ccccc2)cc1 | . | . | ? | . | . | ?
CC(C)CCn1c(=O)c(C(=O)Nc2ccccc2S(N)(=O)=O)c(O)c2ccccc21 | . | . | 20µM | . | . | .
CC[C@@]1(O)C(=O)OCc2c1cc1n(c2=O)Cc2cc3c(NC(=O)CN)cccc3nc2-1 | . | . | ? | / | . | 0.34µM
CCOC(C(=O)OCCN(C)C)(c1ccccc1)c1ccccc1 | / | / | / | . | / | .
C[C@@H]1O[C@@H](O[C@@H]2C=C3CC[C@@H]4C(CC[C@]5(C)[C@@H](c6ccc(=O)oc6)CC[C@]45O)[C@@]3(C)CC2)[C@H](O)[C@H](O)[C@H]1O (stereo not given in full) | . | . | 0.28µM | ? | . | .
C=C(C)CSc1nnc([C@@H](N)Cc2c[nH]c3ccccc23)o1 | . | . | . | ? | . | .
CCCCCN1C(=O)c2ccccc2[C@@]2(C(=O)OCC)Cc3cc(OC)ccc3[C@@H]12 | / | / | / | 12.6µM | / | ?
O=Cc1ccc(O)cc1 | . | / | . | / | / | /
Cc1cc(C)cc(N2C(=O)NC(=O)/C(=C\c3cccn3-c3ccccc3)C2=O)c1 | . | . | ? | ? | . | ?
C=CC[C@@H](Cc1ccc(F)cc1)C(=O)OC[C@H]1CCCN1C(=O)[C@H](CC=C)CC(=O)N[C@H](CO)Cc1ccccc1 | . | . | ? | ? | . | .
CN1C(=O)/C(=C/c2cccn2-c2ccc3ccccc3c2)C(=O)NC1=S | . | . | 16µM | / | . | ?
CC(C)c1ccc(/C=C2\SC(=S)N(CCC(=O)N3CCCCC3CCO)C2=O)cc1 (stereo not given) | . | ? | . | ? | . | /
Cc1cc(N(CCCl)CCCl)ccc1C=NNC(=O)c1cccnc1 | . | . | . | . | . | 1.8µM
C[C@H](CO)N1C[C@H](C)[C@H](CN(C)C(=O)N[C@H](C)c2ccccc2)OCc2ccccc2-c2c(n(C)c3ccccc23)C1=O | . | / | . | ? | / | .
COc1ccc(-c2coc3c(C(=O)Nc4cc(OC)c(OC)c(OC)c4)cccc23)c(C)c1 | . | / | . | ? | / | ?
N/C(=N\[N+](=O)[O-])N/N=C/c1ccc(O)cc1 | . | . | . | . | . | .
Nc1ccc(N=Nc2ccccc2)cc1 | . | . | . | 22µM! | . | .
COc1cccc(-c2sc3ccccc3c2-c2ccc(OCCN(C)C)cc2)c1 | 11.2µM | ? | ? | / | . | 22.4µM
CCOC(=O)[C@]12Cc3cc(OC)ccc3[C@H]1N(C1CCCCC1)C(=O)c1cc(OC)ccc12 | / | / | / | 12.6µM | / | 20µM
Nc1c(C(=O)NCc2ccco2)c2nc3ccccc3nc2n1Cc1ccccc1 | . | . | 11.2µM | / | . | /
N#CC(C#N)=NNc1ccc(-n2ccc(C(F)(F)F)n2)cc1 | . | . | 3.16µM | ? | . | ?
Cc1cc(C(C)(C)CC(C)(C)C)ccc1OCCOCC[N+](C)(C)Cc1ccccc1 | 20µM | ? | ? | ? | . | ?
Cc1ccccc1-c1nc(CS(=O)CC(=O)N2CCN(c3cc(Cl)ccc3C)CC2)c(C)o1 (stereo not given) | . | / | ? | . | / | .
Cc1cccc(Cn2c(SCc3ccc(C(=O)NC4CCCCC4)cc3)nc3cccnc32)c1 | . | / | . | ? | / | ?
CCN(CC)S(=O)(=O)c1ccc(NN=C(C#N)C#N)cc1 | . | . | ? | ? | . | .
CCOC(=O)[C@]12Cc3c(cc(OC)c(OC)c3OC)[C@H]1N(C)C(=O)c1cc(OC)ccc12 | / | / | / | / | / | 11.2µM
CC(NC(=O)Oc1cccc2ccccc12)c1ccccc1 (stereo not given) | . | . | . | . | . | .

Screens: PubChem BioAssay, National Center for Advancing Translational Sciences (NCATS)
